This note sets out measurements from PubChem BioAssay (NCATS).

The target in assay [1] is Cytochrome P450 1A2 (Homo sapiens) (UniProt P05177). Nature of the assay: p450-cyp1a2 (AID 410; calls by dose curve; further: potency means the concentration at half of the fitted maximal effect;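 on activity change, negative = inhibition: -100% = full effect of reference inhibitor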). In a few lines: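 Luminescent demethylation readout: Luciferin-ME (100uM, equal to Km) turned over by 20nM CYP1A2 for 60 min at room temperature after NADPH regeneration addition, following 10 min compound preincubation. Normalization used 57 uM furafylline as full inhibition.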

For assay [2], the target named is Glucocorticoid receptor (Homo sapiens) (UniProt P04150). Briefly: GR-GFP Redistribution (AID 450;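 active means compounds whose dose series gives a full or clear partial fitted curve of increased nuclear translocation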; further: potency means the concentration at half of the fitted maximal effect). As to conditions: U2OS GR-GFP nuclear translocation, laser cytometry, 2 h.
Assay [3] shares this target. Briefly: GR-EFC Redistribution (AID 451; calls by dose curve; further: potency means the concentration at half of the fitted maximal effect). As to conditions: CHO-K1 GR-EFC translocation, beta-gal luminescence, 2 h. In a few lines:
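CHO-K1 cells expressing nuclear EA and GR-ED fragments of b-gal; compounds titrated up to 46 uM final, 2 h at 37 C. GR nuclear translocation read as complemented b-gal luminescence after 1 h RT detection.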

Assay [4] addresses Mitogen-activated protein kinase 10 (Mus musculus) (UniProt Q61831). Nature of the assay: JNK3 AlphaScreen Assay (AID 530; active means well fitted curve in either direction with a large enough effect, not every such curve was filed as active;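 further: kinase came from lysate of stimulated human HepG2 cells; signal reports phosphorylation of biotinylated GST-cJun 1-79 at Ser73 with 10 µM ATP; on the % scale 0 is the no-effect control and ±100 the full control effect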). The procedure, abridged:
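Activity was read by AlphaScreen after JNK3-containing HepG2 lysate (cytokine pre-activated) phosphorylated biotinylated GST-cJun with 10 uM ATP at room temperature. Phospho-Ser73 cJun antibody with Protein-A acceptor beads provided detection.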

A short description of assay [5]: qHTS Assay for Lipid Storage Modulators (AID 1519; calls by dose curve). As to conditions: Drosophila S3 cells, BODIPY lipid droplet/cell ratio, laser cytometry, cells loaded with oleic acid; for activity change, negative = inhibition: at 57.5 µM (top of the series). In a few lines:
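Cells seeded at 5,000 per well were treated with compounds over a concentration series and loaded with oleic acid (400 uM, as added). Lipid droplet fluorescence (488 nm excitation, 500-530 nm channel) was read by laser-scanning cytometry and normalized to 20 uM Triacsin C.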
On the technique in general: In qHTS, concentration-response curves come from the screen itself.

In assay [6] the target is DNA dC->dU-editing enzyme APOBEC-3G (Homo sapiens) (UniProt Q9HC16). Nature of the assay: qHTS for inhibitors of Vif-A3G interactions: Validation (AID 588379). Further: 0% is about no effect. The procedure, abridged:
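Yellow fluorescence (Ex 488, Em 500-530) of Vif-coexpressing HeLa A3G-eYFP cells, scanned by Acumen cytometer, reports blocked A3G degradation. Cells plated at 700/well overnight at 37 deg C before compound addition, then a further overnight compound incubation at 37 deg C.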

Assay [7] deals with Zika virus NS2B-NS3 protease. Nature of the assay: Primary screen GU AMC qHTS for Zika virus inhibitors (AID 1347154).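 Further: 0% = no-inhibitor control and -100% = no-enzyme control; nearly all actives have a fitted effect of over 70% in size.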 In a few lines: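 Unlinked Zika NS2B hydrophilic domain–NS3 protease complex at 25 nM in 10 mM Tris-HCl pH 8.0, 0.01% Tween 20, with an AMC peptide substrate. Fluorescence change (340/450 nm) over 15 min at room temperature, normalized to controls, fitted to 4-parameter Hill.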

The nature of assay [8]: Primary qHTS for small molecule stabilizers of the endoplasmic reticulum resident proteome: Secreted ER Calcium Modulated Protein (SERCaMP) assay (AID 1508630). Further: on the % scale 0 is the no-effect control and ±100 the full control effect. The procedure, abridged: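 The SH-SY5Y reporter protocol was run at 3 concentrations up to 38.3 uM (primary) or 11 concentrations (follow-up): 16 h compound, 100 nM thapsigargin for 4 h, then extracellular luciferase luminescence.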

Assay [9] addresses 3',5'-cyclic-AMP phosphodiesterase 4B (Homo sapiens) (UniProt Q07343). Nature of the assay: qHTS Assay for Inhibitors of PDE-IV (AID 607; active means well fitted activation curve with a large enough effect in the main read-out, with a control signal flat, not every such curve was filed as active; further: % of control where 0% means no effect). In a few lines:
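ACTOne HEK293 cells carry a modified cAMP-gated CNG channel and express endogenous PDE4; plated 1000 cells/well, compounds up to 22.9 uM final. Membrane-potential dye fluorescence (ex 535/em 590) was read; parental cells received 10 uM forskolin + 100 uM RO 20-1724.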

For assay [10], the target named is Ubiquitin carboxyl-terminal hydrolase 1 (Homo sapiens) (UniProt O94782). Briefly: Inhibitors of USP1/UAF1: Pilot qHTS (AID 504865).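 Further: rhodamine fluorescence freed from ubiquitin-rhodamine substrate followed over time; top concentration of the series differs between compounds; on the % scale 0 is the no-effect control and ±100 the full control effect; nearly all actives have a fitted effect of over 35% in size.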 In a few lines: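 USP1/UAF1 complex at 1 nM preincubated 15 min at room temperature with compound, then Ub-Rho substrate added at 150 nM final. Fluorescence (480/540 nm) read kinetically in 50 mM HEPES pH 7.8, 0.5 mM EDTA, 1 mM TCEP, 0.1 mg/ml BSA, 0.01% Tween-20.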

Assay [11] can be described thus: AP1 Signaling Pathway (AID 357; active means well fitted curve in either direction with a large enough effect, not every such curve was filed as active;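 further: ME-180 reporter cells stimulated with EGF at its EC50 level; on the % scale 0 is the no-effect control and ±100 the full control effect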). The conditions noted are these: ME-180 AP-1-bla reporter, EGF-induced, beta-lactamase ratio, 5 h; at 38 µM (top of the series). In a few lines:
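Cells are seeded overnight, exposed to compound titrations and an EC50 level of EGF for 5 hours at 37 °C, then loaded with CCF4 dye for 2.5 hours. Beta-lactamase activity under the AP-1 element is read as a blue/green ratio.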

Assay [12] is described as follows: NFAT Signaling Pathway (AID 444; active means well fitted curve in either direction with a large enough effect, not every such curve was filed as active;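 further: carbachol stimulus at about its EC50 of 1 µM final; on the % scale 0 is the no-effect control and ±100 the full control effect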). The conditions noted are these: Jurkat NFAT-bla M1, carbachol, beta-lactamase ratio, 5 h; at 38 µM (top of the series). In a few lines: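 Jurkat cells with NFAT-driven β-lactamase reporter and co-expressed M1 receptor, stimulated with carbachol (final 1 uM, ~EC50), compound titration, 5 h at 37 °C. CCF4 loaded 1 h at RT; 460/530 nm ratio gave %activity and AC50.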

Assay [13] in a line: Stat Signaling Pathway (AID 446; active means well fitted curve in either direction with a large enough effect, not every such curve was filed as active). As to conditions: ME-180 (cervical carcinoma) SIE beta-lactamase reporter, IL-6 stimulated, 5 h; at 38 µM (top of the series). In a few lines:
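Compound effects on IL-6-induced STAT reporter activity were measured in ME-180 cells. After overnight culture, cells were co-treated with 40 pM IL-6 for 5 hrs before beta-lactamase substrate loading at room temperature.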

The target in assay [14] is Guanine nucleotide-binding protein G(i) subunit alpha-1 (Homo sapiens) (UniProt P63096). Nature of the assay: qHTS Assay for Inhibitors of RGS12 GoLoco Motif Activity (Green Fluorophore) (AID 879).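 Further: 0% = labeled peptide with Gαi1 and full inhibition = labeled peptide alone without protein; negative values mean loss of peptide binding seen as reduced polarization.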 The procedure, abridged: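 A drop in FITC polarization marked displacement of the FITC-tagged RGS12 GoLoco peptide (10 nM) from Gαi1 (50 nM). Compounds were incubated 10 min at room temperature in Tris pH 7.5 buffer containing 150 mM NaCl, 0.1 mM GDP and 0.05% NP40; unlabeled peptide titration served as control.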

Assay [15] in a line: qHTS Assay for Identification of Small Molecule Agonists for Thrombopoietin (TPO) Signaling Pathway (AID 917). Further: on the % scale 0 is the no-effect control and ±100 the full control effect. In a few lines:
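Stimulation at the TPO EC50 (26 pM final) was used to detect activators. Ba/F3 mouse cells bearing human TPO receptor and a luciferase reporter under the Glycoprotein IIb promoter were exposed to compounds for 24 hrs at 37 C.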

The target in assay [16] is Pyruvate kinase (Leishmania mexicana) (UniProt Q27686). Briefly: qHTS Validation Assay for Inhibitors of Leishmania Mexicana Pyruvate Kinase (AID 945).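 Further: 0% = DMSO only neutral control wells.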 In a few lines:
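Eight-point qHTS titrations in triplicate, data normalized to DMSO neutral control. Reaction: 0.2 nM LmPYK E451W mutant, 0.5 mM PEP, 0.1 mM ADP, 7 mM MgCl2, pH 7.2, one hour at room temperature; luminescent ATP detection.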

Assay [17] has as its target Alpha-galactosidase A (Homo sapiens) (UniProt P06280). Briefly: Counterscreen for Glucocerebrosidase Inhibitors: qHTS Assay for Human alpha-Galactosidase at pH 4.5 (AID 992). Further: 0% is about no effect. In a few lines:
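Citrate buffer pH 4.5, Tween-20 0.005%. Enzyme 2 nM, substrate 80 uM, 20 min RT. Stop pH 10. Fluorescence Ex 365/Em 440. AC50 by Hill fit.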
For orientation: A counterscreen serves to expose hits that act by an unwanted route or on another target.

The target in assay [18] is alpha-glucosidase (Oryza sativa, rice) (UniProt Q653V4). Briefly: Counterscreen for Glucocerebrosidase Inhibitors: qHTS Assay for Rice alpha-Glucosidase at pH 5.0 (AID 997).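 Further: 0% = full activity with enzyme and -100% = basal without enzyme.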 In a few lines:
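Endpoint fluorogenic assay at pH 5.0: compounds (0.7 nM to 77 uM) titrated against 4 nM rice enzyme and 400 uM 4-MU-alpha-glucoside for 20 min at room temperature; NaOH/glycine stop, read ex 365/em 440 nm, Hill-fitted AC50.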

Assay [19] addresses Cytochrome P450 3A4 (Homo sapiens) (UniProt P08684). Briefly: qHTS Assay for Activators of Cytochrome P450 3A4 (AID 885). Further: nearly all actives have a fitted effect of over 65% in size. The procedure, abridged: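 CYP3A4 activity: Luciferin-PPXE O-dealkylation, 25uM substrate, 200mM KPO4, RT throughout. Read-out is luciferase luminescence; higher values reflect activation.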
[20] abbreviates: measured here: cell count channel max response.
Where [21] appears, read: measured here: lipid channel max response.

Records with an inconclusive call do not appear. Calls of active or inactive are those of the source. Unless noted, the call rests on the fitted dose curve; in most records, active means well fitted curve in the direction sought with a large enough effect; inconclusive means small, poorly fitted or top-dose-only effect, or another doubt; inactive means no such curve, though single readings can be large; an effect the other way counts as inactive or inconclusive.

Sequence of Ubiquitin carboxyl-terminal hydrolase 1 (Homo sapiens) (O94782 whole entry, looked up): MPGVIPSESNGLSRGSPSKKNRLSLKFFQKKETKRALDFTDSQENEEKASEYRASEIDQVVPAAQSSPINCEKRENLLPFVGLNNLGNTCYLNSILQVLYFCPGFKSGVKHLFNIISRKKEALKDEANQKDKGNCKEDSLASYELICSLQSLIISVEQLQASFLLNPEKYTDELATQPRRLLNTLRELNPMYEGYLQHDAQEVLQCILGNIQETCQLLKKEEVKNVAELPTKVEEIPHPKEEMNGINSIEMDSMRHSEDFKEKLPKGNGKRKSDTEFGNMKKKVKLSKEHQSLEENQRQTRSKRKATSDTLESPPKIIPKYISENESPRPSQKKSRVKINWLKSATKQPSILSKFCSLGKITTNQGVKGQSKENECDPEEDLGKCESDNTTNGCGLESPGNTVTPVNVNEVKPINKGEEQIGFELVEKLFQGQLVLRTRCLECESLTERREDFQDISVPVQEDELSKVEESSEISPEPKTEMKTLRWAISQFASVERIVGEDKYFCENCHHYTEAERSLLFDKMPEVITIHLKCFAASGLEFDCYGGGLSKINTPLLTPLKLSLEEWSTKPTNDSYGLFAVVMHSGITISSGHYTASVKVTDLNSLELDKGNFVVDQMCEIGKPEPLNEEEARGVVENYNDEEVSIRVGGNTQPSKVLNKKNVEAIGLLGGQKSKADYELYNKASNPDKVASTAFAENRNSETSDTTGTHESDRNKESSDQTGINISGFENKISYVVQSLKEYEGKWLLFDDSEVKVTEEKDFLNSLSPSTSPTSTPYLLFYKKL
Sequence of Cytochrome P450 1A2 (Homo sapiens) (P05177 whole entry, looked up): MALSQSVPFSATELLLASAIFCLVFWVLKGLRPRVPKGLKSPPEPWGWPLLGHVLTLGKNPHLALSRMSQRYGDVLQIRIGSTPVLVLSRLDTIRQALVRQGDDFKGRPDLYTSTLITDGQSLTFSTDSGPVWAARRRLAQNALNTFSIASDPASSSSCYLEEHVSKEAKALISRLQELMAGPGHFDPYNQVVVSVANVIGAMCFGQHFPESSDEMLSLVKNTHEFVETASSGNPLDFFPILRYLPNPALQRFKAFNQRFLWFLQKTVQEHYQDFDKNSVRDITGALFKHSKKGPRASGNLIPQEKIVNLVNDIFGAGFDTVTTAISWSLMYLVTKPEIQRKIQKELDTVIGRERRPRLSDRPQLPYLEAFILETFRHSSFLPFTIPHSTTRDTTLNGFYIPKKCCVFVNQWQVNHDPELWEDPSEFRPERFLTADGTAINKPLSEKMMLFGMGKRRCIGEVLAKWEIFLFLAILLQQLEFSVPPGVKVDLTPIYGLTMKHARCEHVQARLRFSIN
Sequence of DNA dC->dU-editing enzyme APOBEC-3G (Homo sapiens) (Q9HC16 whole entry, looked up): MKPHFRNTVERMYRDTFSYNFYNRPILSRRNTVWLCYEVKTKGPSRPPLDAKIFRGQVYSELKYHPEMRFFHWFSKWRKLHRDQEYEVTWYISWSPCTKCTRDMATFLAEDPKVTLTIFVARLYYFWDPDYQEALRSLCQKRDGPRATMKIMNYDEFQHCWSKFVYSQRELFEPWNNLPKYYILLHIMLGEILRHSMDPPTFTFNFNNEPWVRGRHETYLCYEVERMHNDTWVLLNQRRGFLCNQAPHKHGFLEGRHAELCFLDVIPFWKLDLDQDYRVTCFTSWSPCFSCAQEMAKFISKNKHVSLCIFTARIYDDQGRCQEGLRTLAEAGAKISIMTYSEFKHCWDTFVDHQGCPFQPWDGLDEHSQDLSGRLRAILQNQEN
Sequence of Glucocorticoid receptor (Homo sapiens) (P04150 whole entry, looked up): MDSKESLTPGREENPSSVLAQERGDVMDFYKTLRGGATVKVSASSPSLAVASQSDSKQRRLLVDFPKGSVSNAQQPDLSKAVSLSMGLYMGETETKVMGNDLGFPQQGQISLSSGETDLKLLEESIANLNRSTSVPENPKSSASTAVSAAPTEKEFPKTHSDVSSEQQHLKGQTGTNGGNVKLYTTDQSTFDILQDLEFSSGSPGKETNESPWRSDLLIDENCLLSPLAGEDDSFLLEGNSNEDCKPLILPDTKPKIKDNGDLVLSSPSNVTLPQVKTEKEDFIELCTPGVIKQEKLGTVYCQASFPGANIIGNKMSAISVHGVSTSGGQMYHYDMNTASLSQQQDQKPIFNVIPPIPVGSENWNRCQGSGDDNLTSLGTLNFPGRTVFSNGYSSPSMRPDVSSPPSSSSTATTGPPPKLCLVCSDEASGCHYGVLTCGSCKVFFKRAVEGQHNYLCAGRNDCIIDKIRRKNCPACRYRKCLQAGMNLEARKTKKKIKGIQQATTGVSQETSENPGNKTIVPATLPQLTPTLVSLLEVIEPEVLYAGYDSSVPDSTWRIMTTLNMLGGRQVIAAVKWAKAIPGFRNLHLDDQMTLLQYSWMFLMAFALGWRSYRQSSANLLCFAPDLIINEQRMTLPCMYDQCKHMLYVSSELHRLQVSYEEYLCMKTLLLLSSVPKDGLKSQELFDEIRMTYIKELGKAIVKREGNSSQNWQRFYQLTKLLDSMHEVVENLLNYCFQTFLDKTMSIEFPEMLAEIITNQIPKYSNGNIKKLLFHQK
Sequence of 3',5'-cyclic-AMP phosphodiesterase 4B (Homo sapiens) (Q07343 whole entry, looked up): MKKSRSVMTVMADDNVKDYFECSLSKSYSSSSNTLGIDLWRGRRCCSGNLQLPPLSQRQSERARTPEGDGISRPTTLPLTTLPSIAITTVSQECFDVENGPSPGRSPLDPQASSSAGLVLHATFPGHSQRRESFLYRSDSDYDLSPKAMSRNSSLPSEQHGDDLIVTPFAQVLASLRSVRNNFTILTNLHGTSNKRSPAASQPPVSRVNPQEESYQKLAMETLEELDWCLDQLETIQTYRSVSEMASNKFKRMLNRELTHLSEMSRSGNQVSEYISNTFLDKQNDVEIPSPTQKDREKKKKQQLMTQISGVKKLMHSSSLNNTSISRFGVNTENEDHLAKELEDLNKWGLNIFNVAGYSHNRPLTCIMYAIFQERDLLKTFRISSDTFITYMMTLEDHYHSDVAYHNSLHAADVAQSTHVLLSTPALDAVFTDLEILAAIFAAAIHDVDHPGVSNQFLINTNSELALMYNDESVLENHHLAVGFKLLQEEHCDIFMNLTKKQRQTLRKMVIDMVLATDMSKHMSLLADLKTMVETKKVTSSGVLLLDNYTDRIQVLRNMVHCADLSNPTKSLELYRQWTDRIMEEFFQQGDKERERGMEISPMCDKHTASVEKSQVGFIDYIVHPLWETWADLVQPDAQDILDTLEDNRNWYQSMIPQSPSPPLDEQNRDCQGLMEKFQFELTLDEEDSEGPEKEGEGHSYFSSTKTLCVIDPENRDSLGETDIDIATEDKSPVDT
Sequence of Guanine nucleotide-binding protein G(i) subunit alpha-1 (Homo sapiens) (P63096 whole entry, looked up): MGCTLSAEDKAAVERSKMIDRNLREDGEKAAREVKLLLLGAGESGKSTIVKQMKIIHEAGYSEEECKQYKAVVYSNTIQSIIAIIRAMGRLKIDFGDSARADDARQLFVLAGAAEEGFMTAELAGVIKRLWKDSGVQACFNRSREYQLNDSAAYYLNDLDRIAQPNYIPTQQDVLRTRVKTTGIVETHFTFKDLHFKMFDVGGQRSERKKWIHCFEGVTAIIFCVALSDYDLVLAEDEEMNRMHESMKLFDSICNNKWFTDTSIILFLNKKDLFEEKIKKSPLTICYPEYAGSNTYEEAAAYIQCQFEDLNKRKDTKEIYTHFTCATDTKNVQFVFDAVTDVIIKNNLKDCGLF
Sequence of Alpha-galactosidase A (Homo sapiens) (P06280 whole entry, looked up): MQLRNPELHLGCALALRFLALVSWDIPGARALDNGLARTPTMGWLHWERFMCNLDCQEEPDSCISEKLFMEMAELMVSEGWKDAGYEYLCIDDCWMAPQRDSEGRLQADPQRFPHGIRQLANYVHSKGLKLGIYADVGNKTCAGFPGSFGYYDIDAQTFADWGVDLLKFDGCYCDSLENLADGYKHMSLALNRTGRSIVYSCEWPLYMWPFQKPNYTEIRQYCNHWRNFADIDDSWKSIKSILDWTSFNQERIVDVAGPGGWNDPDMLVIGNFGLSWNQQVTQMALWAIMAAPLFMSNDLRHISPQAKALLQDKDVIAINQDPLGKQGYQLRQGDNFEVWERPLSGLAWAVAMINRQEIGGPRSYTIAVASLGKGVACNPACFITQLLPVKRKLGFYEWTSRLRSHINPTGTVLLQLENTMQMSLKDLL
Sequence of Pyruvate kinase (Leishmania mexicana) (Q27686 2-499 E452W): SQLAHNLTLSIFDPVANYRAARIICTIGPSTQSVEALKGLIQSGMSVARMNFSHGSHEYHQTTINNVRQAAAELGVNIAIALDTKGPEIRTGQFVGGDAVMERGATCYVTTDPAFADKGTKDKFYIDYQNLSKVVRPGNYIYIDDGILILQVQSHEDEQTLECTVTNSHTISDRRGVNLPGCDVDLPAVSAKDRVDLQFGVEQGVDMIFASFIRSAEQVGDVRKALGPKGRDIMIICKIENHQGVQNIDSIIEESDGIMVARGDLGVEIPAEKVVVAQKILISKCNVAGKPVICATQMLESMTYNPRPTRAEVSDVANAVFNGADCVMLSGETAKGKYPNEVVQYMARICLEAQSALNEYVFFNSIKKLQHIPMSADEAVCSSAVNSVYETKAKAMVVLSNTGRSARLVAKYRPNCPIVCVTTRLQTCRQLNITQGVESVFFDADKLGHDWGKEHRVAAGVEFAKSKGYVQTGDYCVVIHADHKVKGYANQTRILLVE
Sequence of Cytochrome P450 3A4 (Homo sapiens) (P08684 whole entry, looked up): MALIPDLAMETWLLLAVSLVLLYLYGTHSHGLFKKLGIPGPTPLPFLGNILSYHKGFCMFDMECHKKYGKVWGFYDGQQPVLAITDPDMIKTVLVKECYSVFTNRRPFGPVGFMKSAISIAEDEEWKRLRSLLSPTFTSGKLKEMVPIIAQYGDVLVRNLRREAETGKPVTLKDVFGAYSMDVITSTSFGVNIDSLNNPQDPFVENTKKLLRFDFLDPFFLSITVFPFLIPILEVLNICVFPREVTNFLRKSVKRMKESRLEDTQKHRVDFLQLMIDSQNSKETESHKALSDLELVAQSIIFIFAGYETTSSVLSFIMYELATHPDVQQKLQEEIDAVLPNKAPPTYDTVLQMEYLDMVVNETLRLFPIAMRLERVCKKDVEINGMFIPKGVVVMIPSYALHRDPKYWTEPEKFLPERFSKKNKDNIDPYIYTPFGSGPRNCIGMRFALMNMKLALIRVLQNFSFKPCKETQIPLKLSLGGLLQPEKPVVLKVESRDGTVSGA

In the case of `N#Cc1cc2[nH]c(=O)c(=O)[nH]c2cc1[N+](=O)[O-]`, the results for the Potency in assay [1], in assay [2] and in assay [3] were 31.6 µM (active), > 46 µM (inactive) and > 46 µM (inactive), respectively. The Potency result in assay [4], in assay [6], in [7] and in [8] was “inactive” throughout. Also, the activity change, negative = inhibition in assay [5] is 2.55% (inactive). Besides, the max response in [5] (setting [20]) was 12.9%; in [5] (setting [21]), 17.2%.

With `N[C@H](CCC(=O)NCC(=O)O)C(=O)O`, the Potency result in [1], in assay [4], in assay [9], in assay [10], in assay [7] and in assay [8] was “inactive” throughout. The Potency in [2] and in assay [3] was > 46 µM (inactive) each time. Further, the activity change, negative = inhibition in assay [5] was -2.27% (inactive). Further, the results for the max response in assay [5] (setting [20]) and in assay [5] (setting [21]) were 4.97% and 3.09%, respectively.

For `N[C@]1(C(=O)O)CCc2cc(C(=O)O)ccc21`, the activity change, negative = inhibition is 2.45% (inactive) in assay [11], 3.1% (inactive) in assay [12] and 5.84% (inactive) in [5]. The activity, negative = inhibition in [13] was -13% (inactive). The Potency in [2] and in assay [3] was > 46 µM (inactive) in each case. Further, the Potency entry in assay [4], in [9], in assay [15], in [16], in [6] and in assay [7] was “inactive” each time. Also, the Potency result in assay [8] was “inactive”. For the same molecule, the result in [14], in assay [17] and in assay [18] was inactive. The max response in assay [5] (setting [20]) came out at 14.2%; in assay [5] (setting [21]), 23.6%.

For the molecule `CC(=O)ON(C(C)=O)S(=O)(=O)c1ccc(Cl)cc1`, the Potency entry in [1], in assay [4], in [9], in [10], in [6] and in assay [7] was “inactive” throughout. In assay [8], the Potency entry was “inactive”. Also, the Potency in [2] and in assay [3] was > 46 µM (inactive) in each case. In assay [5], the activity change, negative = inhibition is -5.19% (inactive). For the same molecule, the max response was -20.7% in assay [5] (setting [20]) and -23.7% in assay [5] (setting [21]).

Consider `O=C(O)COc1ccc(OCCNC[C@@H](O)COc2ccccc2)cc1`, for which the Potency was 39.8 µM (active) in assay [1], > 46 µM (inactive) in assay [2] and > 46 µM (inactive) in [3]. Moreover, the Potency entry in assay [4], in assay [10], in assay [6], in assay [7] and in assay [8] was “inactive” throughout. Also, in [5], the activity change, negative = inhibition is 3.49% (inactive). Moreover, the results for the max response in assay [5] (setting [20]) and in assay [5] (setting [21]) were 8.13% and 11.4%, respectively.

With `COc1cc(N)c(Cl)cc1C(=O)CCC1CCN(CCNS(C)(=O)=O)CC1`, the Potency result in assay [1], in assay [9], in assay [19], in [10], in assay [6] and in [7] was “inactive” in each case. The Potency entry in assay [8] is “inactive”. The Potency in assay [2] and in assay [3] was > 46 µM (inactive) throughout. In assay [5], the activity change, negative = inhibition is 6.39% (inactive). Also, the results for the max response in assay [5] (setting [20]) and in assay [5] (setting [21]) were 24.1% and 32.4%, respectively.

As to `CC(N)=NCCC[C@H](N)C(=O)O`, the figures for the activity change, negative = inhibition in [11], in assay [12] and in [5] were -5.19% (inactive), 5.13% (inactive) and 4.11% (inactive), respectively. Besides, the activity, negative = inhibition in assay [13] was -24.9% (inactive). The Potency in assay [2] and in assay [3] was > 46 µM (inactive) in each case. The Potency result in assay [4], in [9], in [15], in assay [16], in assay [10] and in assay [7] was “inactive” in each case. Moreover, the Potency entry in assay [8] is “inactive”. In addition, the molecule was called inactive in assay [14], in assay [17] and in assay [18]. The values for the max response in assay [5] (setting [20]) and in assay [5] (setting [21]) were -7.21% and -3.8%, respectively.
